Measured values reported in PubChem BioAssay AID504558 (Broad Institute, 2011).
Among all 350,000 compounds or so, about 2,400 (0.69%) were called active. What follows is part of a selection rich in actives, with near analogues and random picks from the rest. A number with no mark means an inactive call. No stated cut-off is given here; in the data, active means inhibition above about 41%; inconclusive means no clear call, values can overlap the other calls; inactive means below that.

assay: blockers of LMP1-induced NF-kB reporter signal – cell-based, luminescence, single point, primary screen (AID 504558); settings: LMP1-induced NF-kappaB luciferase reporter cells, at 12.5 µM, active compounds read high;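 further: 0% = neutral control wells and 100% = reference inhibitor control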

Row | SMILES | inhibition
1 | Cc1ccc(-c2ccc(CN3C(C)C(=O)N(Cc4cn(CCC5OCCCO5)nn4)CCS3(=O)=O)cc2)cc1 (configuration not stated) | 3.6%
2 | COc1ccc(-c2cc(C(=O)N/N=C/c3cccnc3)c3ccccc3n2)c(OC)c1 | 1.36%
3 | COc1cnc(-c2ccccn2)nc1Oc1ccc(C(C)(C)C)cc1 | -4.07%
4 | CCN(Cc1ccncc1)C(=O)CCc1ccccc1 | 78.9% (active)
5 | CC(C)(C)Nc1nc(-c2ccccn2)nc2ccccc12 | 45.7% (active)
6 | COc1ccc(OC(C)C(=O)Nc2cccnc2)cc1 (configuration not stated) | -0.732%
7 | Cc1ccc2cccc([N+](=O)[O-])c2n1 | 7.19%
8 | COc1cc(SC)ccc1C(=O)Nc1nc(C)cs1 | 77% (active)
9 | c1c2c(cc3sc(N4CCCCC4)nc13)OCCO2 | 58% (active)
10 | CC1(C)CN(Cc2cccnc2)C(=O)[C@H]1CC(=O)Nc1ccc(Br)cc1 | -4.33%
11 | CC(C)c1cc(C(=O)NC2CCCCCC2)c2ccccc2n1 | -2.77%
12 | CCCNC(=O)C1CC(=O)N(c2ccc(OCc3ccccc3)cc2)C1 (configuration not stated) | -15.7%
13 | CCOC(=O)c1cc(-c2sc(NC(=O)c3ccccc3)nc2C)n(-c2ccc(Br)cc2)n1 | -16.6%
14 | O=C(c1cc(-c2cccc(O)c2)on1)N1CCc2ccccc2C1 | -0.0205%
15 | CCOC(=O)c1cc(-c2sc(NC(=O)c3ccccc3)nc2C)n(Cc2ccccc2)n1 | 12.1%
16 | CCCCCCn1c(=O)n2n(c1=O)C[C@]1(OC(=O)NCc3ccc(OC)c(OC)c3)CN(S(=O)(=O)c3ccc(C)cc3)C[C@]1(O)C2 | -11.4%
17 | Cc1cc2ccccc2n1CCC(=O)O | 2.51%
18 | Cc1ccc(CS(=O)(=O)c2ncc(Cl)c(C(=O)Nc3nnc(C)s3)n2)cc1 | 85.8% (active)
19 | NC(N)=Nc1nc(-c2ccccc2)c2cc(Cl)ccc2n1 | -32.8%
20 | c1ccc(C(=NNc2nc3ccccc3s2)c2ccccn2)cc1 | 79.1% (active)
21 | C[C@@H]1CN([C@H](C)CO)C(=O)CCCn2cc(nn2)CO[C@H]1CN(C)S(C)(=O)=O | 1.59%
22 | C[C@H]1CN([C@@H](C)CO)C(=O)c2cc(C3=CCCCC3)cnc2O[C@@H]1CN(C)C(=O)Cc1ccccc1 | 5.28%
23 | CC1=C(C(=O)N2CCOCC2)CC(CC(=O)NCc2ccco2)C(=O)N1Cc1ccc(F)cc1 (configuration not stated) | 3.55%
24 | COc1ccc(NC(=O)CN2C(=O)NC(C)(c3ccccc3)C2=O)cn1 (configuration not stated) | 4.57%

Row | SMILES | inhibition
25 | O=C(O)CCCc1ccccc1 | 65.7% (active)
26 | CN1OC[C@@H]2CN[C@H](c3ccc(-c4ccccc4)cc3)C[C@@H]21 | -14.4%
27 | C[C@@H]1CN([C@H](C)CO)C(=O)c2cc(Br)cnc2O[C@@H]1CN(C)Cc1cncnc1 | -0.147%
28 | Cc1ccc(-c2cc(C(=O)N/N=C/C=C/c3ccco3)c3ccccc3n2)cc1C | 60.7% (active)
29 | CC(=O)N1CCCc2cc(S(=O)(=O)CCC(=O)N3CCN(c4ccccc4)CC3)ccc21 | -0.617%
30 | C[C@@H]1CN([C@H](C)CO)S(=O)(=O)c2ccc(C#CC3CCCCC3)cc2O[C@H]1CN(C)C(=O)Cc1ccncc1 | -11.3%
31 | CCN(CC)C(=O)c1sc2nc(-c3ccccc3)ccc2c1N | -15.3%
32 | CCCCN1CC(C)(C)[C@H](CC(=O)Nc2ccc(Br)cc2)C1=O | 3.19%
33 | CC(=O)Nc1ccc2nc(NC(=O)CS(=O)(=O)c3ccc(F)cc3)sc2c1 | -1.73%
34 | COc1cc(SC)ccc1C(=O)NNC(=O)C1COc2ccccc2O1 (configuration not stated) | 3.35%
35 | CCn1c(SCC(=O)N2CCCC2=O)nc2ccccc21 | 6.54%
36 | Cn1nc(N)c2ncc(C(Cl)(Cl)Cl)nc21 | 1.82%
37 | O=C(CCn1ccc([N+](=O)[O-])n1)Nc1nccs1 | -2.16%
38 | CCCc1ccc(S(=O)(=O)N2CCN(C(=O)c3cc(C)on3)CC2)cc1 | -4.88%
39 | CCOc1ccc(NC(=O)c2cc(C)nc3ccccc23)cc1 | -0.28%
40 | CCOC(=O)c1cnc(-n2nc(C)cc2C)nc1NNc1cc(C)nc(-c2ccccc2)n1 | 73.6% (active)
41 | CCOc1ccc(-c2cc(C(=O)N/N=C/c3ccc(O)cc3)c3ccccc3n2)cc1 | 58.2% (active)
42 | CC(OC(=O)c1ccc(Cl)cc1O)C(=O)NCCC1=CCCCC1 (configuration not stated) | -1.59%
43 | COc1ccc(/C=C2\CCc3ccccc3C2=O)c(OC)c1OC | -2.98%
44 | N=C1C(c2nc3ccccc3s2)=C(O)CN1NC(=O)c1ccc([N+](=O)[O-])cc1 | -6.15%
45 | Cc1ccccc1C(=O)NC(=S)NC1CC1 | 2.37%
46 | COCC(=O)N(C)C[C@H]1Oc2cc(Br)ccc2S(=O)(=O)N([C@H](C)CO)C[C@H]1C | 0.42%
47 | C[C@@H]1CN([C@@H](C)CO)C(=O)c2cc(Br)cnc2O[C@H]1CN(C)Cc1ccc(-c2ccccc2)cc1 | -10.5%
